Screening results from PubChem.
A selection: hits, their analogues and other compounds. The true share with any hit is near 4.1%.
Shn3 inh set2: reduction of Shn3 3'UTR firefly luciferase signal, primary screen, Schnurri-3 inhibitor project, cell-based, Clone20 osteoblasts, set 2; Clone20 osteoblast Shn3 3'UTR firefly luciferase, 24 h; inhibition, % at 12.5 µM; 360,000 tested, 0.52% active; AID 588674, 2011;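 active = mean inhibition of at least 75% with every replicate also reaching 75%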;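 also: 0% = median of neutral control wells and 100% = pilot-screen positive control compound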
TWEAK Fn14 block: inhibitors of TWEAK-Fn14 signaling, primary screen, luciferase reporter cells, uHTS; TWEAK-stimulated Fn14 reporter cells, luciferase luminescence, 8 h; 360,000 tested, 2% active; inhibition, % at 10 µM; AID 1159606, 2016; in the data active = inhibition above about 50%
Peg3 prom inh: Peg3 promoter-driven luciferase inhibitors, primary screen, cell-based, HeLa, luciferase luminescence; HeLa PEG-Prom luciferase reporter, overnight; inhibition, % at 20 µM; 360,000 tested, 1.7% active;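 active = inhibition of at least 50% at 20 µM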
MITF TRPM1 inh: inhibitors of MITF-dependent TRPM1 promoter reporter, primary screen, cell-based, SK-MEL-5, single point, luciferase. SK-MEL-5 TRPM1 promoter luciferase, 24 h. inhibition, % at 12.5 µM. 330,000 tested, 0.83% active. AID 488899, 2010;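 active = mean inhibition across replicates of 60% or more, whatever share of single replicates reaches that level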
TROY signal inh: inhibitors of TROY-driven NF-kB signaling, primary screen, Q293 LMP1-TROYcd cells, NF-kB luciferase, uHTS; Q293 LMP1-TROYcd NF-kB luciferase reporter, 4 h; inhibition, % at 10 µM; 360,000 tested, 0.98% active;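 active = compounds whose plate-normalised and pattern-corrected inhibition of the luciferase reporter signal at the single screening dose is 50% or more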
EBV LMP1 NFkB: EBV LMP1-driven NF-kappaB luciferase reporter inhibitors, primary screen, cell-based, luminescence, single point | LMP1-induced NF-kappaB luciferase reporter cells | AID 504558, 2011 | 350,000 tested, 0.69% active | inhibition, % at 12.5 µM; in the data active = inhibition above about 41%;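 also: 0% = neutral control wells and 100% = reference inhibitor control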
The depositor's hits bear a star; nt = not tested or not shown; ! = not active in a repeat.

SMILES	Shn3 inh set2	TWEAK Fn14 block	Peg3 prom inh	MITF TRPM1 inh	TROY signal inh	EBV LMP1 NFkB
COc1cc2c(cc1OC)C(C)=NC1(CCCCC1)C2	12	-14	3	-7	-21	1
Cc1ccc(NC(=O)c2ccc(C)cc2)cc1	-61	59*	-175	-32	4	-7
O=C(/C=C/c1ccccc1)NC(NC(=S)Nc1cc(Cl)ccc1Cl)C(Cl)(Cl)Cl (configuration not stated)	-4	20	5	-2	1	4
CCCCNC(=O)C1c2ccccc2OCC(=O)N1CCCN1CCOCC1 (configuration not stated)	nt	9	nt	nt	-8	nt
Cc1ccc(-n2nnnc2Sc2ccc(S(=O)(=O)NCCN(C)C)cc2[N+](=O)[O-])cc1	-46	97*	100*	92*	33	47*
CCNC(=S)N(Cc1cccs1)Cc1cc2cc(OCC)ccc2[nH]c1=O	3	76*	21	-3	-17	-1
CCn1c(NCc2ccc(N(C)C)cc2)nc2ccccc21	-18	-3	-86	-13	-22	-4
Cc1ccc(S(=O)(=O)CCC(=O)Nc2cc(C)on2)cc1	8	27	2	nt	-16	-1
CCOC(=O)c1c(C)[nH]c(C(=O)NNC(=O)c2ccc(Br)cc2)c1C	-30	56*	-66	-12	55*	-10
Oc1ccc(N=Nc2ccccc2)o1	94*	45	38	9	-24	-1
Cc1ccc(C(=O)N/C(=C\c2ccc(-c3ccc(Cl)cc3)o2)C(=O)NCCCN(C)C)cc1	1	-47	103*	86*	-12	-1
CCCCCCCCCCOC(=O)Cn1c(COc2ccc(OC)cc2)[n+](C)c2ccccc21	94*!	62*	105*	85*	65*!	-4
Cc1ccc2c(c1)C1CN(C)CCC1N2C(=O)c1cccc(S(=O)(=O)N(C)C)c1 (configuration not stated)	-2	2	-4	4	67*	9
CN1CCc2c(sc3nc(SCC(N)=O)n(-c4ccc(Cl)cc4)c(=O)c23)C1	-28	-3	-4	nt	-8	-10
Cc1ccc(S(=O)(=O)N(C)c2ccc(OCC(=O)Nc3nc4ccccc4s3)cc2)cc1	67	70*	-20	24	24	10
CCOC(=O)N1CCN(C(=O)c2ccc3nc(SCc4ccc(F)cc4)n(C)c3c2)CC1	38	4	25	5	-7	6
CCOC(=O)N1CCC(N2C(=O)c3ccccc3C2Nc2cc(OC)c(OC)c(OC)c2)CC1 (configuration not stated)	8	-2	10	6	9	7
Nc1ncc(S(=O)(=O)c2ccc(Cl)cc2)c(N)n1	-25	-1	5	-2	10	0
Nc1cccnc1Oc1ccccc1F	3	9	2	3	68*	2
CC1(C)c2[nH]c3ccccc3c2C[C@@H]2C(=O)N(Cc3ccccc3Cl)C(=O)N21	1	51*	-9	8	30	-4
Cc1ccc(S(=O)(=O)N2CCN(C(=O)CNC(=O)c3sc4ccccc4c3Cl)CC2)cc1	-24	-32	26	0	-14	12
Cc1ccc(-c2nc3cc(C)ccc3o2)cc1	4	84*	-156	43	65*	-12
COc1ccc(C(=O)Nc2nc(-c3ccc([N+](=O)[O-])cc3)c(-c3ccccc3)s2)cc1	24	57*	16	1	6	20
O=C(N/N=C/c1ccc(O)cc1)c1[nH]c2ccc(Br)cc2c1-c1ccccc1	-9	45	32	63*	15	15
COc1ccc(/C(N)=N/OC(=O)c2ccc3ccccc3c2)cc1OC	1	-55	-35	nt	-73	3
Nc1ccc2nc(-c3ccccc3)sc2c1	13	90*	-7	36	22	34
